Only some compounds are listed: those with a hit (about 4.2% of all), similar ones and a draw of the others.
MCF10A rereplic: inducers of DNA re-replication in MCF 10A breast cells | MCF 10A DNA re-replication, Hoechst nuclear intensity, 48 h | Potency, µM (titrated, usually from 46.1 µM), usual class: activators | actives 2.9% (n = 350,000); also: nearly all actives have a fitted effect of over 50% in size
Mito fusion act: mitochondrial division inhibition or fusion activation | S. cerevisiae fusion-defective mutant growth rescue, CellTiterGlo 48 h | Potency, µM (highest dose often 46.1 µM), actives largely listed as activators | actives 0.23% (n = 320,000); also: nearly all actives have a fitted effect of over 45% in size
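Temperature-sensitive fusion-defective S. cerevisiae (e.g. fzo1-1, mgm1-5) were grown with compound in YPEG medium (3% ethanol, 3% glycerol) for 48 hours at 37C. Growth rescue was measured as viability by CellTiterGlo luminescence after 10 minutes at ambient.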
SW480 rereplic: DNA re-replication induction in SW480 cells | SW480 DNA re-replication, Hoechst DNA content imaging, 48 h | Potency, µM (titrated, usually from 46.1 µM), usual class: activators | actives 1.8% (n = 340,000); also: nearly all actives have a fitted effect of over 55% in size
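Cells (250 per well) received 23 nL compound or DMSO by pin tool and were kept 48 hr at 37 C, 5% CO2. Nuclei were then stained with Hoechst for 40 min and scanned for DNA content.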
Integrin act MD: activates integrin-mediated alleviation for muscular dystrophy | actives 0.064% (n = 350,000) | Potency, µM (top dose mostly 38.3 µM), actives largely listed as activators | alpha7betagal myoblasts, beta-gal FDG fluorescence, 48 h; also: nearly all actives have a fitted effect of over 60% in size
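alpha7betagal+/- myoblasts (passage 13, 250/well) treated 48 h at 37C with compounds at 1:260 dilution of DMSO stock. Lysed, then beta-galactosidase activity read as FDG fluorescence (ex 480/em 540) after 30 min, with pre-read for autofluorescence.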
AT treatment: potential ataxia-telangiectasia treatment. F2112 A-T fibroblasts, KAP-1 phosphorylation AlphaLISA; neocarzinostatin DNA damage 30 min before lysis. Potency, µM (titrated, usually from 57.5 µM), most hits filed as activators. actives 0.19% (n = 320,000). AID 485349; also: nearly all actives have a fitted effect of over 45% in size
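ATM-like activity read as KAP-1 phosphorylation via AlphaLISA donor/acceptor antibody pairs after lysis and 6 hr at 25C. Cells were ATM-null patient fibroblasts (F2112, hTERT), dosed 60 min, then exposed to the DSB inducer NCS for 30 min.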
A number is an active result; n = inactive; u = inconclusive; x = no result shown; [ ] = another dose, or the depositor's remark. Calls follow the shape of the dose curve; as a rule, active = well fitted activation curve with a large enough effect; inconclusive = small, poorly fitted or top-dose-only effect; inactive = no such curve, though single readings can be large or run the other way.

SMILES	MCF10A rereplic	Mito fusion act	SW480 rereplic	Integrin act MD	AT treatment
O=c1oc2cc(O)ccc2cc1-c1nc2c(s1)CCc1ccccc1-2	u	n	3.7µM	n	18µM
COc1ccc(OC)c(Nc2cc(C)nc3ccc(C)cc23)c1	u	x	18µM	n	x
CCCCCCCCNC(=O)/C(C#N)=C/c1ccccc1[N+](=O)[O-]	u	n	n	n	25µM
CCOc1cc(N2CCOCC2)c(OCC)cc1NC(=O)c1ccccc1N1CCCC1=O	x	x	x	n	x
C/C(=N\NC(=O)c1ccn(C)n1)c1cccc(NC(=O)c2ccncc2)c1	n	n	n	n	n
c1ccc2c(c1)CC/C2=N/Nc1nc2ccccc2[nH]1	23µM	n	u	n	n
Cc1cccc(C)c1OCCNC(=O)C(=O)NCc1ccco1	2.9µM	n	2.9µM	n	n
CC1CCCCC1NC(=O)c1ccncc1 (stereo not given)	n	n	18µM	u	n
CCc1cccc2[nH]c3cc([N+](=O)[O-])ccc3c12	n	n	n	n	n
Cc1ccc2nc(-c3ccc(NS(=O)(=O)c4c(C)n(C)c(=O)n(C)c4=O)cc3)sc2c1	7.3µM	n	21µM	n	n
CC(=O)Nc1cccc(NC(=O)C2CCCN2C(=O)Nc2cccc(C)c2)c1 (stereo not given)	9.2µM	n	n	n	n
O=C(O)c1cc(-c2ccc(N3CCOCC3)cc2)nn1-c1ccc(F)cc1F	n	n	n	n	n
CCN1C(=O)c2cccc3c(S(=O)(=O)NCc4cccnc4)ccc1c23	n	n	n	n	n
Cc1cc(NC(=O)C2CCN(S(=O)(=O)c3c(C)noc3C)CC2)ccc1Br	21µM	n	u	n	n
O=C(O)c1cc(Cl)ccc1-c1ccc(/C=C/c2cc(C(F)(F)F)[nH]c(=O)n2)o1	18µM	n	u	n	n
CC(=O)c1cccc(NC(=O)N2CCCC2C(=O)Nc2cccc(C)c2)c1 (stereo not given)	n	n	n	n	n
Cc1cnc(CN2CCc3c([nH]c4ccccc34)C2CC(C)C)[nH]1 (stereo not given)	u	n	6.5µM	n	n
CCCc1cc2c(=O)c(-c3nc4ccccc4s3)c(COCC(=O)O)oc2cc1O	23µM	n	u	n	n
O=CN1CCCN(C(=O)CC2C(=O)NCCN2Cc2cccc(Oc3ccccc3)c2)CC1 (stereo not given)	n	n	n	n	n
O=C1C2C(c3ccccc3)=NN(c3ccccc3)C2C(=O)N1c1ccccc1 (stereo not given)	u	u	n	n	n
O=C(c1ccc(CS(=O)c2ccccc2Cl)o1)N1CCN(c2ccccc2)CC1 (stereo not given)	u	n	2.6µM	n	n
CC(C)c1ccc(-c2cc(C(=O)N3CCOCC3)c3cc(Br)ccc3n2)cc1	n	n	n	n	4.47µM
O=C(O)c1cc(S(=O)(=O)Nc2ccc(OCc3ccccc3)cc2)ccc1Br	n	n	n	u	n
COC(=O)c1ccccc1NC(=O)CSc1nc(C)c(Cl)c(C)c1C#N	x	n	x	x	x
c1ccc(-c2nc(N3CCN(c4ccccc4)CC3)nc(-n3ccnc3)n2)cc1	7.3µM	n	u	n	n
SMILES	MCF10A rereplic	Mito fusion act	SW480 rereplic	Integrin act MD	AT treatment
S=c1[nH]cc(Oc2ccc(Cl)cc2Cl)c(=S)[nH]1	16µM	x	u	n	x
CCCCNc1c(-c2ccc(SC(C)CC)cc2)nc2cnccn12 (stereo not given)	4.6µM	x	18µM	n	28µM
Cc1ccccc1Nc1c(-c2ccc(N3CCOCC3)cc2)nc2cnccn12	u	n	n	n	n
CCCCNS(=O)(=O)c1ccc(NS(=O)(=O)c2c(C)cc(C)cc2C)cc1	4.6µM	n	u	n	x
Cc1ccc(S(=O)c2snnc2C)cc1 (stereo not given)	n	n	n	n	n
COC(=O)c1ccc(OCCn2cnc3ccccc3c2=O)cc1	n	n	n	n	n
O=C(CSc1nc2ccccc2c(=O)n1-c1ccc(F)cc1F)NC1CCS(=O)(=O)C1 (stereo not given)	x	x	x	n	x
CCOC(=O)N1CCN(C(=O)c2cccc(N3C(=O)NC4CC3(C)Oc3ccc(Cl)cc34)c2)CC1 (stereo not given)	16µM	n	13µM	n	n
COc1ccc(-c2csc(N(CC(C)C)C(=O)c3ccco3)n2)cc1	18µM	n	u	n	n
N#CC1=C(N)NC(SCc2ccccc2)=C(C#N)C12CCCCC2	8.2µM	n	u	n	n
O=C(CCc1nc(-c2ccccc2)c(-c2ccccc2)o1)OCc1ccc(Cl)cc1	n	n	n	n	n
Cc1nn2c(COc3ccc(NC(=O)c4ccccc4Cl)cc3)nnc2c2ccccc12	2.9µM	n	8.2µM	n	n
CCCC(=O)Nc1ccc(Cl)c(NC(=S)NC(=O)c2cc3ccccc3o2)c1	n	n	u	n	n
COc1ccc(/C=C2\C(=O)OCc3cc(OC)c(OC)cc32)cc1OC	u	n	n	n	n
CN(Cc1cnn(-c2ccccc2)c1)C(=O)c1cccc(S(=O)(=O)N(C)c2ccccc2)c1	x	x	x	n	x
CCSC1(SCC)N=C(N)C2(C#N)C(c3ccccc3)NC3=C(CCC3)C12C#N (stereo not given)	n	n	n	n	n
Cn1cc(/C=C(\C#N)C(=O)Nc2cccc([N+](=O)[O-])c2)c2ccccc21	9.2µM	n	u	n	n
CN(C(=O)c1cc(COc2ccc(F)cc2Cl)on1)C1CCOC1 (stereo not given)	x	x	x	n	x
Cc1cc(/C=C2/C(=O)N(C)C(=S)N2C)ccc1N1CCCC1	n	n	n	n	n
Cc1ccc(S(=O)(=O)N2CCC(=O)N(C(COCc3ccc(Cl)c(Cl)c3)Cc3ccccc3)CC2)cc1 (stereo not given)	23µM	n	n	n	n
O=C(COc1ccccc1)Nc1cccc(-c2ccc(N3CCOCC3)nn2)c1	n	n	n	n	n
COc1ccccc1CNC(=O)[C@H](C)NC(=O)C1CCN(C(=O)[C@@H]2CCCN2C(=O)OC(C)(C)C)CC1	n	n	u	n	n
COc1ccccc1NS(=O)(=O)c1ccc(C(=O)NCCCN2CCOCC2)cc1	n	n	8.2µM	n	n
Cc1ccc(-c2nc3cnccn3c2Nc2ccc3c(c2)OCO3)cc1	n	n	n	n	n
COC(=O)CSc1nnc(CNS(=O)(=O)c2ccc(Cl)cc2)n1C	u	n	n	n	n
Cc1cc(N2CCCC2)ccc1/C=C1/C(=O)N(C)C(=S)N1C	n	n	15µM	n	n
CCCCC(c1nnnn1CC1CCCO1)N1CCN(c2nc3ccccc3s2)CC1 (stereo not given)	n	14µM	n	n	n
Nc1nc2ncc(-c3ccsc3)c(N)n2n1	n	n	3.66µM	n	n
COc1cc(/C=C(/C#N)C(=O)NCCc2c[nH]c3ccccc23)ccc1OCc1ccccc1F	5.2µM	n	3.3µM	n	n
O=C(NCc1ccccc1)c1cccc2c1C(=O)c1ccc(/C=C/c3ccccc3)cc1S2(=O)=O	18µM	x	23µM	n	n
